Bioassay records (PubChem)
Many of the other results were omitted from the sample, so hits are more common in it than they were.
Pf Dd2 growth: blocks in vitro growth of P. falciparum Dd2; actives 4.3% (n = 120,000); P. falciparum Dd2 growth, SYBR Green, 72 h; Potency, µM (top dose mostly 28.9 µM), actives largely listed as inhibitors; active = well fitted inhibition curve with a large enough effect; note: nearly all actives have a fitted effect of over 65% in size
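Readout: SYBR Green fluorescence, 485 nm excitation, 535 nm emission, after ~16 h lysis at 37C. Before that, Dd2-infected red cells (2.5% hematocrit) grew 72 h with compound, 29 uM top final concentration.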
Hits are given with their value; n = inactive; [ ] = remark or other dose.

SMILES	Pf Dd2 growth
O=C1N(Cc2cccc(F)c2F)CCCC1(O)CN1CCNCC1 (stereo not drawn)	n
Cc1ccc(NC(=O)Cn2cc(C(=O)c3ccco3)c3ccccc32)cc1	11µM
CC1CCN(c2ccc(CNC(=O)c3ccc4c(c3)C(O)CCCCCN4C)cc2)CC1 (stereo not drawn)	n
CCc1nc2c(c(-c3ccc(Cl)cc3)n1)CCN(Cc1ccnn1C)CC2	n
CCOc1ccc(NC(=O)Cn2c(C)cc3nc4n(c(=O)c32)CCCCC4)cc1	n
CC(=O)Nc1ccc(CN2CCC3(CC2)CC(=O)c2ccccc2O3)cc1	n
COc1cccc(NC(=O)CSc2nc(-c3ccccc3)nc3c2Cc2cc(Cl)ccc2O3)c1	n
Cc1oc2ccn(Cc3ccccc3F)c(=O)c2c1C(=O)N1CCN(c2ccccc2)CC1	n
Cc1cc(C(=O)N2C[C@@H](CO)[C@H](c3ccccn3)C2)ccn1	n
CC(C)c1ccc(CN2CC(COc3ccccc3)C3(C2)CN(C(=O)c2cn[nH]c2)C3)cc1 (stereo not drawn)	n
CCCC(=O)N1CCC2(CC1)C(=O)N(C)c1ccccc12	n
Cn1cc(S(=O)(=O)c2ccccc2)c(=O)c2cc(F)c(N3CCCC3)cc21	n
COc1ccc(Cn2c(SCc3ccc(C(=O)NCc4cccs4)cc3)nc3ccncc32)cc1	7.9µM
COCCCNc1nc(NCc2cccc(Cl)c2)c2cnn(C)c2n1	n
